Source: PubChem (National Center for Advancing Translational Sciences (NCATS))
Giardia FBPA inh = Giardia lamblia aldolase inhibition | Potency, µM (doses to about 59.6 µM), without a hit: at the top dose activity, negative = inhibition, usual class: inhibitors | hit rate 0.71% among 290,000 | purified Giardia FBPA | A8B2U2; also: potency is read from the fitted curve at half-maximal effect; nearly all actives have a fitted effect of over 55% in size
Target sequence (A8B2U2 whole entry, looked up): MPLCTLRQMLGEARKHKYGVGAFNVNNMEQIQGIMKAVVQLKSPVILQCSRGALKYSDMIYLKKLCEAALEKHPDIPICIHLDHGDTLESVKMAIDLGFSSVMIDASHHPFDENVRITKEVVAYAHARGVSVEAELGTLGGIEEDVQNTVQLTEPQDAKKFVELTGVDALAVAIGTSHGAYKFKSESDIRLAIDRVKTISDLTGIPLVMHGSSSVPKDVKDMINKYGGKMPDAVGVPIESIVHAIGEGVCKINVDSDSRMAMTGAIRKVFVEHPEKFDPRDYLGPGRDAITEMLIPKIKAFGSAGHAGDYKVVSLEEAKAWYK
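Giardia FBPA (40 nM reagent) was preincubated 10 min at RT with compound (up to 57.5 uM final), then substrate plus GAPDH/TPI/NAD/arsenate coupling system with diaphorase/resazurin was added; resorufin fluorescence (525/598 nm) was read after 20 min.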
FMDV inh = blocks foot and mouth disease virus; Potency, µM (highest dose often 57.9 µM), for inactives: top-dose activity change, negative = inhibition, actives largely listed as inhibitors; AID 1159524; hit rate 1.2% among 410,000; FMDV antiviral cell-based qHTS; calls by dose curve; tested in HEK293T cells; also: read-out not given here; potency is read from the fitted curve at half-maximal effect; nearly all actives have a fitted effect of over 45% in size
HCV inh = HCV inhibition; Huh7.5.1 HCVcc-Cre infection, luciferase reporter, 44 h; Potency, µM (series often up to 41.8 µM), for the others: at the top dose activity change, negative = inhibition, actives largely listed as inhibitors; hit rate 3.4% among 340,000; also: potency is read from the fitted curve at half-maximal effect
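Infectious HCV cell culture screen: compound-treated cells (1,000/well, pre-plated 4 h) are infected with HCVcc-Cre at roughly 0.5 moi and grown 44 h. Infection is quantified by luciferase signal after 15 min substrate incubation at room temperature.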
VACV Venus inh = vaccinia inhibition (Venus reporter). Vaccinia virus Venus reporter expression, fluorescence. AID 720580. hit rate 0.46% among 330,000. Potency, µM (series often up to 36.5 µM), without a hit: at the top dose activity change, negative = inhibition, most hits filed as inhibitors; calls by dose curve; tested in A549 cells; also: potency is read from the fitted curve at half-maximal effect; nearly all actives have a fitted effect of over 30% in size
VACV mCherry inh = vaccinia inhibition (mCherry reporter) | Vaccinia virus mCherry reporter infection, fluorescence | hit rate 0.63% among 310,000 | Potency, µM (series often up to 36.5 µM), for inactives: at the top dose activity change, negative = inhibition, usual class: inhibitors; calls by dose curve; tested in A549 cells; also: potency is read from the fitted curve at half-maximal effect; nearly all actives have a fitted effect of over 35% in size
HCMV inh = human cytomegalovirus inhibition; HFF cells, HCMV-luciferase reporter, 72 h; hits give low values; activity change, negative = inhibition, % at 57.5 µM; hit rate 4.5% among 410,000; in the data active = activity change below about -60%; inconclusive = no clear call, values can overlap the other calls; inactive = above about -39%
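Two-dose cell screen: HFF monolayers treated with compounds and infected with luciferase-expressing HCMV at 1 PFU/cell, 72 h at 37C, then lysed for luciferase measurement.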
* marks the source's active call; other numbers are inactive results; i = inactive; ? = inconclusive; nt = not tested or not shown; [ ] = another dose, or the depositor's remark. This is a sample that favours compounds with a hit; in the whole collection about 7.5% have one here. Unless noted, calls follow the shape of the dose curve; as a rule, active = well fitted curve in the direction sought with a large enough effect; inconclusive = small, poorly fitted or top-dose-only effect, or another doubt; inactive = no such curve, though single readings can be large; an effect the other way counts as inactive or inconclusive. % is scaled to controls: 0 for no effect and ±100 for the full control effect.

SMILES | Giardia FBPA inh | FMDV inh | HCV inh | VACV Venus inh | VACV mCherry inh | HCMV inh
CN1C(=O)/C(=C/c2cccn2-c2ccc3ccccc3c2)C(=O)NC1=S | ? | 28µM* | 1% | 25% | nt | -105*
COc1ccccc1/C=N/NS(=O)(=O)c1ccccc1 | -20% | 52% | 11% | nt | nt | -2
O=C(c1ccc(Br)s1)N1CCN(c2ccccn2)CC1 | 4% | -1% | 6% | -20% | -16% | -2
CCOc1ccc(CNC(=O)CCS(=O)(=O)c2cc3c4c(c2)CCN4C(=O)CC3)cc1 | nt | -2% | nt | 4% | -11% | -4
CCn1c(=NC(=O)c2ccc(S(=O)(=O)N3CCOCC3)cc2)sc2cccc(OC)c21 | -7% | ? | 10µM* | ? | ? | -31
CCn1c(N)c(C(=O)Nc2ccccc2C(=O)OC)sc1=S | -6% | 12% | 10µM* | -11% | i | -1
NS(=O)(=O)c1ccc(NC(=O)c2ccc(-c3ccccc3)cc2)cc1 | -4% | -2% | 10% | -12% | -3% | ?
COc1ccc(OCC(=O)Nc2cccc(-c3nc4ccccc4o3)c2)cc1 | -1% | -1% | 10µM* | nt | nt | 20
O=C(CSc1ncnc2c1nnn2-c1ccc(F)cc1)NCC1CCCO1 (stereo not given) | 12% | 16µM* | -3% | -6% | nt | -13
O=C(c1ccccc1)c1ccc(N2CCN(C(=O)c3cccc(F)c3F)CC2)c(F)c1 | nt | -67% | 13µM* | nt | nt | -22
CC(C)c1ccc(NC(=O)CSC2=Nc3ccccc3C3=NC(CCC(=O)NCc4ccco4)C(=O)N23)cc1 (stereo not given) | nt | -11% | nt | -10% | -11% | 14
Fc1ccc(NC(=S)Nc2ccc(F)c(Cl)c2)cc1Cl | -10% | ? | ? | 10µM* | ? | nt
COc1ccccc1C(=O)NC(=S)Nc1ccc(Cc2ccncc2)cc1 | ? | -16% | ? | nt | nt | -76*
CC/C(=N/Nc1ccccc1)c1cnnc(-c2ccccc2)n1 | -5% | 3% | 8.9µM* | 2% | -15% | ?
COc1ccccc1NC(=O)c1sc2cccc(Cl)c2c1Cl | nt | 8% | nt | -1% | -3% | -40
COc1ccc(N2CCN(c3cc(C)c4cccc(C)c4n3)CC2)cc1 | -1% | -9% | -6% | -5% | i | -74*
CCOc1ccc(CCN2C(=S)N([C@@H](CC(C)C)CN3CCCC3CN3C(=S)NC[C@@H]3Cc3ccc(O)cc3)C[C@@H]2Cc2ccccc2)cc1 (stereo not given in full) | nt | -26% | 10µM* | ? | -30% | -39
CS(=O)(=O)N1CCN=C1SCc1cccc(F)c1 | nt | 3% | 10% | nt | nt | -30
O=C(Nc1nnc(N2CCCCCC2)s1)Nc1ccccc1C(F)(F)F | nt | 28% | nt | -11% | -16% | 148
O=C(COC(=O)COc1ccc2c(c1)CCC2)Nc1ccccc1C(F)(F)F | nt | -5% | 15% | 4% | -7% | -19
COc1cc(C2N(c3ccccc3)CCN2c2ccccc2)ccc1OC(C)=O | -14% | -12% | -11% | -16% | nt | -63*
O=Cc1ccsc1B(O)O | -1% | nt | nt | -13% | -1% | nt
C=CCc1cccc2cc(-c3nc4ccc(C(=O)O)cc4[nH]3)c(=O)oc12 | nt | 16µM* | nt | -8% | i | 57
Cc1ncc(CO)c(/C=N/Nc2ccc(C(F)(F)F)cn2)c1O | -18% | 6% | ? | -17% | ? | -96*
CSc1ccc(/C=N/n2c(C3CCCCC3)n[nH]c2=S)cc1 | 27% | -10% | -6% | -5% | i | ?
SMILES | Giardia FBPA inh | FMDV inh | HCV inh | VACV Venus inh | VACV mCherry inh | HCMV inh
CCOc1cc(NC(=S)NCCOC)c(OCC)cc1NC(=O)c1ccco1 | -4% | -3% | ? | -6% | -23% | 68
O=C(C#Cc1ccccc1)c1ccco1 | -3% | 8.9µM* | ? | 13µM* | 10µM* | -99*
COC(=O)c1cc2c(c3c4cc(C)ccc4n(S(=O)(=O)c4cccc(C)c4)c13)C(=O)N(C)C2 | nt | nt | nt | nt | nt | -25
C[C@@H](C(=O)Nc1ccc2c(c1)OCCO2)n1c(=O)[nH]c2ccccc2c1=O | -9% | ? | 15% | nt | nt | -70*
O=C(Nc1ccnn1C1CCN(Cc2ccc(Cl)cc2)CC1)C1CCCC1 | nt | -16% | -13% | -6% | -1% | -25
O=c1[nH]c(=O)n(C2CC(O)C(CO)O2)cc1I (stereo not given) | nt | -2% | 16% | ? | 5µM* | -6
Cc1csc(NC(=O)CSCc2c(C)noc2C)n1 | nt | 7% | -16% | 1% | i | -27
COc1ccc(S[C@]2(c3nc(C)no3)CC(=O)N(C(=O)c3ccccc3)[C@@H]2c2ccc(OC)cc2)cc1 | nt | nt | nt | nt | nt | -9
CCN(CC)S(=O)(=O)c1cccc(NC(=O)CNc2cccc(S(=O)(=O)N3CCCC3)c2)c1 | -3% | -5% | 2.5µM* | -30% | -17% | -88*
Cc1ccc(NC(=O)CSc2ccccc2)cc1S(=O)(=O)N1CCCCC1 | nt | ? | 13µM* | -14% | -3% | ?
COc1cccc(C(C(=O)NC2CCCC2)N(CCC(C)C)C(=O)CCC(=O)Nc2cc(C)on2)c1 (stereo not given) | 17% | -17% | -5% | 0% | i | -66*
O=C(C1CCN(c2nc3ccc(Br)cc3s2)CC1)N1CCC2(CC1)OCCO2 | 0% | -28% | 3.2µM* | -27% | nt | -33
COc1cccc(CNC(=O)c2cc3c(C)nc4ccccc4c3o2)c1 | 4% | 22µM* | 6.3µM* | ? | ? | ?
COC(=O)/C(=C1/Oc2cc(C)oc(=O)c2S1)C(F)(F)F | 5% | 28µM* | 10µM* | 3% | -5% | ?
COc1ccccc1N(CC(=O)NCCSCc1cccc(C)c1)S(=O)(=O)c1ccccc1 | nt | ? | 13µM* | -23% | -5% | -37
COc1ccc(C(C)=O)cc1CC(=O)Nc1cccc(S(=O)(=O)N2CCOCC2)c1 | nt | -9% | -4% | nt | nt | 6
NS(=O)(=O)c1cccc(NC(=O)c2cccc(S(=O)(=O)N3CCCCCC3)c2)c1 | nt | -16% | ? | -14% | -3% | -12
COc1ccc(CCNC(=O)CN(c2ccc(OC)c(OC)c2)S(=O)(=O)c2ccccc2)cc1OC | nt | -28% | 6% | nt | nt | 15
COC(=O)CN1C(=O)[C@H]2[C@@H](c3ccc(C)o3)N3C(=O)CN(CC4CC4)C(=O)[C@@]3(Cc3ccccc3)[C@H]2C1=O | 10% | -6% | -10% | 1% | -2% | -93*
O=C(c1c(F)cccc1F)N(C1CCCCC1)C1CCCCC1 | 4% | ? | -6% | nt | nt | -10
CCc1cccc(NC(=O)CCCn2nc(CC)n3c(cc4occc43)c2=O)c1 | -3% | -9% | ? | nt | nt | -24
O=S(CC(O)c1ccccc1)c1ccccc1 (stereo not given) | nt | 63% | nt | 5% | i | -7
